In PubChem BioAssay (NCATS):
Records with an inconclusive call do not appear. Values without a mark were called inactive. Active and inactive are the calls of the source. Calls come from the whole dose curve; as a rule, active = well fitted inhibition curve with a large enough effect in the signal ratio, with a control signal flat (not every such curve was filed as active); inconclusive = small, poorly fitted or top-dose-only effect, or effect the other way, or a change in a side signal; inactive = flat fitted curve, though single readings scatter; the % refers to the signal ratio.

Biological target: Peroxisome proliferator-activated receptor gamma (Homo sapiens) (UniProt P37231)
Sequence (P37231 whole entry, looked up): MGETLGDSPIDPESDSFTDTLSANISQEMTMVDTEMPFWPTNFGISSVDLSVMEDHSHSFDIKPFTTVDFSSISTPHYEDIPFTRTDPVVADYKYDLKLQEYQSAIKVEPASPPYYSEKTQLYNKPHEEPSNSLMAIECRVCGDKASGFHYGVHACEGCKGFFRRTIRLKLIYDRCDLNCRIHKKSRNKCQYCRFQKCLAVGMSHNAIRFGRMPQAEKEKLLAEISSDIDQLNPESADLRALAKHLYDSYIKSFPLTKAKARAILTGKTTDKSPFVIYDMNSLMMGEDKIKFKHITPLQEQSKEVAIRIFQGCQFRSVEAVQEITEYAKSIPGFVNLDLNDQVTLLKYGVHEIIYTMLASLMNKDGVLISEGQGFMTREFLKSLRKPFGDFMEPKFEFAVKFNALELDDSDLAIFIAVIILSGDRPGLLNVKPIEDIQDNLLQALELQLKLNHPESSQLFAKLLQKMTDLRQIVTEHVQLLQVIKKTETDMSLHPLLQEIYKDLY
Test: qHTS assay for small molecule antagonists of peroxisome proliferator-activated receptor gamma signaling (AID 588537); note: % of control where 0% means no effect
Conditions: HEK293 PPARg-UAS-bla, beta-lactamase ratio, antagonist mode; series mostly up to 76.8 µM; activity, negative = inhibition: at the top concentration
Text: NIH Chemical Genomics Center [NCGC]
U.S. Environmental Protection Agency [EPA]
National Institutes of Environmental Health Sciences [NIEHS]
National Toxicology Program [NTP]
The Peroxisome proliferator-activated receptors (PPARs) are lipid-activated transcription factors of the nuclear receptor superfamily with three distinct subtypes namely PPAR alpha, PPAR delta (also called PPAR beta) and PPAR gamma. All these subtypes heterodimerizes with Retinoid X receptor (RXR) and these heterodimers regulate transcription of various genes. PPAR-gamma (glitazone receptor) ligands have been used in the treatment of type 2 diabetes and dyslipidaemia. It is involved in the regulation of glucose and lipid metabolism. PPAR-gamma activates certain genes like Paraoxonase 1 which is responsible for hydrolyzing organophosphates. PPAR-gamma ligands may also be therapeutically important in the treatment of coronary artery disease, obesity and cancer and atherosclerosis.
NCGC Assay Protocol Summary
Using a beta-lactamase reporter-gene under control of Peroxisome Proliferator-Activated-gamma (PPAR-gamma) response element, a cell-based assay [GeneBLAzer PPAR-gamma-UAS-bla assay developed by Invitrogen] was used to measure PPAR-gamma ligands signaling. GeneBLAzer PPAR-gamma-UAS-bla-HEK293 cells were used with assay medium containing 1% charcoal/dextran treated FBS. The assay was performed in clear bottom black Greiner 1536-well plates. Library compounds were measured for their ability to inhibit the reporter gene activity. Compounds were screened in a titration series in 1536-well format. The fluorescence intensity (405 nm excitation, 460/530 nm emission) was measured using an EnVision plate reader. Data was normalized relative to Rosiglitazone control (50 nM, 100%), and DMSO only wells (basal, 0%). Concentration-response titration points for each compound were fitted to the Hill equation yielding concentrations of half-maximal inhibition (IC50) and maximal response (efficacy) values.
qHTS protocol for PPAR-gamma beta-lactamase assay in antagonist mode
[Step] [Parameter] [Value] [Description]
1. Reagent; 5 uL; 3000 cells/well
2. Incubation; 37 C for 6-6.5 hrs
4. Controls (GW9662, PPAR-gamma antagonist); 23 nL,
5. Agonist (Stimulator); 1uL; Rosiglitazone at 50 nM (final) concentration
6. Incubation; 37 C for 16 hrs
7. Detection reagent; 1 uL of CCF4-dye
8. Incubation; RT for 2 hrs
9. Detection; Fluorescence; Envision plate reader

| SMILES | activity, negative = inhibition | Potency |
| --- | --- | --- |
| CCOC(=O)CCCCCCCCC(=O)OCC | -3.21% | – |
| CCCCOC(=O)c1ccccc1 | -0.591% | – |
| CCNc1nc(NC(C)CC)nc(OC)n1 (stereo not given) | 4.95% | – |
| Cl[Si](Cl)(Cl)c1ccccc1 | -0.674% | – |
| CN(C)CCOCCN(C)C | 13% | – |
| CCCCCCCCCCCCO | -2.85% | – |
| CC(C)(N=C=O)c1cccc(C(C)(C)N=C=O)c1 | 10.7% | – |
| O=[N+]([O-])c1ccc2c(c1)Cc1ccccc1-2 | 2.06% | – |
| BrC1CCC(Br)C(Br)CCC(Br)C(Br)CCC1Br (stereo not given) | 10.8% | – |
| C=C(C)C(=O)OCCCCCCCCCCCC | 0.354% | – |
| CCCCCCCCCCCCCCC(=O)OC | -0.609% | – |
| CCCCCCCCCCO | -2.3% [at 2.03 mM] | – |
| C[N+](C)(C)CC(O)CCl (stereo not given) | 1.22% | – |
| CCCCCCCCCCCC[N+](C)(C)C | -10.5% | – |
| COc1ccc(OC)c(OC)c1 | -5.28% | – |
| CCCCCCCCCCCCCCN | 10% | – |
| CCCCCCCC(=O)Oc1c(Br)cc(C#N)cc1Br | -7.01% | – |
| C[C@]12CCC(=O)C=C1CC[C@@H]1[C@@H]2[C@@H](O)C[C@]2(C=O)[C@@H](C(=O)CO)CC[C@@H]12 | 8.06% | – |
| Cc1ccc(C(=O)c2ccccc2)cc1 | 5.01% | – |
| O=C(OCC1CCC2OC2C1)C1CCC2OC2C1 (stereo not given) | 13.5% | – |

| SMILES | activity, negative = inhibition | Potency |
| --- | --- | --- |
| C=C(C)C(=O)OCCC[Si](OC)(OC)OC | 4.56% | – |
| CCCCCCCC[Si](OCC)(OCC)OCC | 0.233% | – |
| CC(COCC(C)OC(=O)c1ccccc1)OC(=O)c1ccccc1 (stereo not given) | 8.28% | – |
| C=CCCCCCCCCCCCC | -3.35% | – |
| C[Si]1(C)N[Si](C)(C)N[Si](C)(C)N1 | 5.08% | – |
| NN(c1ccccc1)c1ccccc1 | 0.901% | – |
| CCC(O)OCCCOC (stereo not given) | -0.0265% | – |
| Nc1cc(Cl)nc(C(=O)O)c1Cl | -1.08% | – |
| CCCCCCCCCCCCN | 7.11% | – |
| C=CC(=O)NC(C)(C)CS(=O)(=O)O | – | inactive |
| CC1(C)C(=O)NC(=O)N1CO | 6.45% | – |
| c1cc(-c2ccncc2)ccn1 | 7.72% | – |
| COCCO | – | inactive |
| CC(C)=CCC/C(C)=C\CO | 6.8% | – |
| CCCCOCCOCCO | 6.62% | – |
| CCCCCCCCCCCCCCCC | -1.97% | – |
| Cn1c(=O)[nH]c(=O)n(C2CCC(O)CC2)c1=O (stereo not given) | 6.95% | – |
| CCCCCCCCCCCCCO | 3.14% | – |
| CNc1nc(=O)n(C2CCC(O)CC2)c(=O)n1C (stereo not given) | 7.14% | – |
| CCCCCCCCCC(C)=O | 4.61% | – |
